Here are results for nine compounds from PubChem BioAssay (NCATS).

Inconclusive results are not listed. Active and inactive are the calls of the source. Unless noted, calls follow the shape of the dose curve; as a rule, active = well fitted curve in the direction sought with a large enough effect; inconclusive = small, poorly fitted or top-dose-only effect, or another doubt; inactive = no such curve, though single readings can be large; an effect the other way counts as inactive or inconclusive.

For experiment [1], the target named is Atrial natriuretic peptide receptor 1 (Homo sapiens) (UniProt P16066). Put plainly: Natriuretic polypeptide receptor (hNpr1) antagonism - Pilot screen (AID 1347049; calls by dose curve;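 also: agonist-evoked cGMP luminescence read 20 min after hNppA addition; series mostly up to about 58 µM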). An outline of the steps:
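HEK293 cells co-expressing hNpr1 and the GloSensor pGS-40F cGMP luciferase sensor were preloaded with 2% GloSensor reagent for 2 h. Compounds were added for 30 min at room temperature, then cells were stimulated with 0.1 nM hNppA for 20 min before luminescence readout.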

The target in experiment [2] is Atrial natriuretic peptide receptor 2 (Homo sapiens) (UniProt P20594). Put plainly: Natriuretic polypeptide receptor (hNpr2) antagonism - Pilot subtype selectivity assay (AID 1347050; calls by dose curve; also: potency is read from the fitted curve at half-maximal effect). An outline of the steps: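 cGMP-sensor HEK293/hNpr2 cells; 2% GloSensor reagent 2 h RT; compounds 30 min; baseline luminescence read; 1 nM hNppC agonist 20 min RT; final luminescence read by CCD camera. Antagonism = reduced post-agonist signal.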

Experiment [3] deals with Parathyroid hormone/parathyroid hormone-related peptide receptor (Homo sapiens) (UniProt Q03431). Description: qHTS for PTHR1 Agonists: Optimization Screen against the NCGC LOPAC library (AID 1347079).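 Also: GloSensor cAMP luminescence in HEK-293 GP2 cells expressing human PTHR1 with IBMX.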 An outline of the steps: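 Compounds were tested across a qHTS titration. PTHR1-expressing GP2 cells report cAMP rises via GloSensor luminescence after 1 hr compound exposure at 37C with IBMX present.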

A short description of experiment [4]: qHTS of pediatric cancer cell lines to identify multiple opportunities for drug repurposing: Primary screen for SJ-GBM2 cells (AID 1347091). Also: potency is read from the fitted curve at half-maximal effect. An outline of the steps:
(§1)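 Eight- or eleven-point concentration series, 48 h treatment at 37 degrees C in growth media; readout CellTiter-Glo luminescence. Potency and efficacy were taken from the concentration-response curves.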

A short description of experiment [5]: qHTS of pediatric cancer cell lines to identify multiple opportunities for drug repurposing: Primary screen for U-2 OS cells (AID 1347096). Also: nearly all actives have a fitted effect of over 50% in size. An outline of the steps: (§2)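 Cells (500-1,000/well) in growth media were settled 5 h at 37 degrees C, then given compounds for 48 h. Viability was read as CellTiter-Glo luminescence. Primary runs used MIPE at 11 points (0.78 nM-46 µM) and NPC at 8 points (0.59 nM-46 µM); follow-ups used 11 points.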

Experiment [6] can be described thus: qHTS of pediatric cancer cell lines to identify multiple opportunities for drug repurposing: Primary screen for Saos-2 cells (AID 1347097). Also: nearly all actives have a fitted effect of over 40% in size. Also: potency is read from the fitted curve at half-maximal effect. An outline of the steps: (§3)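 Cells plated at 500-1,000/well in growth medium, compounds added after 5 h. MIPE tested at 11 points (from 0.78 nM), NPC at 8 points (from 0.59 nM). CellTiter-Glo luminescence after 48 h; concentration-response curves from primary screen.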

Experiment [7] can be described thus: qHTS of pediatric cancer cell lines to identify multiple opportunities for drug repurposing: Primary screen for SK-N-SH cells (AID 1347098). Also: nearly all actives have a fitted effect of over 65% in size. Also: potency is read from the fitted curve at half-maximal effect. An outline of the steps: (§4)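 Cells (500-1,000/well) rested 5 h, then received compounds for 48 h; metabolically active cells were measured by CellTiter-Glo luminescence. Final concentrations spanned up to 46 µM (MIPE, 11-point) or 0.59 nM-46 µM (NPC, 8-point) in primary screens, 11-point in follow-ups.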

Experiment [8] is described as follows: qHTS of pediatric cancer cell lines to identify multiple opportunities for drug repurposing: Primary screen for LAN-5 cells (AID 1347100). Also: potency is read from the fitted curve at half-maximal effect. The essentials:
as §2

Experiment [9] can be described thus: NS1 protein of Zika virus - qHTS assay to identify small molecule inhibitors in human HEK 293 cells (AID 1347053). Also: series mostly up to about 46 µM; nearly all actives have a fitted effect of over 55% in size. The essentials: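 HEK 293; 20 h pre-culture, 37 C/5% CO2; cpd 1 h pre-infection; ZIKV MR766, MOI = 0.5, 24 h, 37 C; TR-FRET NS1 readout (two anti-NS1 Abs); norm. to no-virus vs infected.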
In experiment [10] the target is T1, Tyrosine-protein phosphatase non-receptor type substrate 1 (Homo sapiens) + Leukocyte surface antigen CD47 (Homo sapiens) (UniProt P78324+Q08722). Description: CD47-SIRPalpha protein protein interaction - LANCE assay qHTS validation (AID 1347057; active = well fitted curve in the direction sought with a large enough effect in the signal ratio, with a control signal flat, not every such curve was filed as active; the % refers to the signal ratio; also: series mostly up to about 38 µM). An outline of the steps:
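First, His-tagged CD47 and Eu-labelled anti-His antibody met the compound for 30 min; next, site-specifically biotinylated SIRPalpha was added for 30 min; finally streptavidin-APC was added before reading the TR-FRET ratio.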

The target in experiment [11] is T1, Tyrosine-protein phosphatase non-receptor type substrate 1 (Homo sapiens) + Leukocyte surface antigen CD47 (Homo sapiens). Put plainly: CD47-SIRPalpha protein protein interaction - HTRF assay qHTS validation (AID 1347058; active = well fitted curve in the direction sought with a large enough effect in the signal ratio, not every such curve was filed as active; the % refers to the signal ratio; also: series mostly up to about 38 µM). The essentials:
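TR-FRET read (Ch1/Ch2 ratio) of soluble extracellular CD47 and Avi-biotinylated SIRPalpha domains in PBS pH 7.4 with 0.05% IGEPAL; 7-point compound titration. Sequential 30 min room-temperature steps; non-biotinylated SIRPalpha as control inhibitor.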

Experiment [12] has the same target. Put plainly: CD47-SIRPalpha protein protein interaction - Alpha assay qHTS validation (AID 1347059).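 Also: bead proximity luminescence from CD47 binding SIRPalpha after compound preincubation with SIRPalpha.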 An outline of the steps: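 Soluble extracellular domains: Avi-tag biotinylated SIRPalpha (25 nM) preincubated 30 min RT with compound, then 6His-CD47 (12.5 nM) 30 min; Ni-NTA acceptor and streptavidin donor beads (10 ug/mL) 30 min, AlphaScreen read. PBS pH 7.4, 0.05% IGEPAL.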

The nature of experiment [13]: qHTS of pediatric cancer cell lines to identify multiple opportunities for drug repurposing: Primary screen for TC32 cells (AID 1347089). Also: nearly all actives have a fitted effect of over 60% in size. An outline of the steps: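 TC32 cells, 500-1,000/well in growth medium, compound-treated 48 h at 37 °C; viability from CellTiter-Glo luminescence. Primary screen: MIPE 11-point (0.78 nM–46 µM final), NPC 8-point (0.59 nM–46 µM final); confirmatory at 11-point dilutions.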

Experiment [14] is described as follows: qHTS of pediatric cancer cell lines to identify multiple opportunities for drug repurposing: Primary screen for DAOY cells (AID 1347090). Also: nearly all actives have a fitted effect of over 55% in size. Also: potency is read from the fitted curve at half-maximal effect. An outline of the steps: as §1
Experiment [15] can be described thus: qHTS of pediatric cancer cell lines to identify multiple opportunities for drug repurposing: Primary screen for A673 cells (AID 1347092). Also: nearly all actives have a fitted effect of over 45% in size. An outline of the steps: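 A673 cells (500-1,000 cells/well) were treated 48 hours at 37 degrees C with compounds at 11-point (0.78 nM to 46 µM) or 8-point (0.59 nM to 46 µM) dilutions. Viability read by CellTiter-Glo luminescence; concentration-response curves fitted.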

Experiment [16] can be described thus: qHTS of pediatric cancer cell lines to identify multiple opportunities for drug repurposing: Primary screen for SK-N-MC cells (AID 1347093). Also: series mostly up to about 46 µM. The essentials:
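Metabolically active cells were quantified by ATP-dependent luminescence (CellTiter-Glo, 15 min at room temperature) following 48 h treatment. Cells had been plated at 500-1,000 per well and settled for 5 h beforehand.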

Experiment [17] in a line: qHTS of pediatric cancer cell lines to identify multiple opportunities for drug repurposing: Primary screen for BT-37 cells (AID 1347094). Also: potency is read from the fitted curve at half-maximal effect. An outline of the steps:
as §3

Experiment [18] can be described thus: qHTS of pediatric cancer cell lines to identify multiple opportunities for drug repurposing: Primary screen for NB-EBc1 cells (AID 1347095). An outline of the steps:
as §3

Experiment [19] is described as follows: qHTS of pediatric cancer cell lines to identify multiple opportunities for drug repurposing: Primary screen for NB1643 cells (AID 1347099). Also: nearly all actives have a fitted effect of over 50% in size. An outline of the steps: as §3
Experiment [20] can be described thus: qHTS of pediatric cancer cell lines to identify multiple opportunities for drug repurposing: Primary screen for BT-12 cells (AID 1347101). Also: nearly all actives have a fitted effect of over 25% in size. Also: potency is read from the fitted curve at half-maximal effect. The essentials:
as §4

T1 sequence (P78324 whole entry, looked up): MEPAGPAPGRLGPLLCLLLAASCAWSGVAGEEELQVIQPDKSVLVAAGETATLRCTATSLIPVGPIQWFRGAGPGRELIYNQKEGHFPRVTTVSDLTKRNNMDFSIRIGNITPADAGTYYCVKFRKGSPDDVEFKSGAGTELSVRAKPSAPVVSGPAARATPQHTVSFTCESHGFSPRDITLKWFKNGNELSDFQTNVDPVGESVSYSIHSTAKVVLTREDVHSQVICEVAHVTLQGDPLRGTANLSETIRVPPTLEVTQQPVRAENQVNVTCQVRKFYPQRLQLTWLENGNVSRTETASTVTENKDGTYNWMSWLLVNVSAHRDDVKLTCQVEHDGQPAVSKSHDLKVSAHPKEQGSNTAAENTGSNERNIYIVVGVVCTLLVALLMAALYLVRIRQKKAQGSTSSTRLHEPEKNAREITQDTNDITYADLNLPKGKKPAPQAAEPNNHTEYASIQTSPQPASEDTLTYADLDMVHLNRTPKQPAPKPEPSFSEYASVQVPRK
T1 sequence (Q08722 whole entry, looked up): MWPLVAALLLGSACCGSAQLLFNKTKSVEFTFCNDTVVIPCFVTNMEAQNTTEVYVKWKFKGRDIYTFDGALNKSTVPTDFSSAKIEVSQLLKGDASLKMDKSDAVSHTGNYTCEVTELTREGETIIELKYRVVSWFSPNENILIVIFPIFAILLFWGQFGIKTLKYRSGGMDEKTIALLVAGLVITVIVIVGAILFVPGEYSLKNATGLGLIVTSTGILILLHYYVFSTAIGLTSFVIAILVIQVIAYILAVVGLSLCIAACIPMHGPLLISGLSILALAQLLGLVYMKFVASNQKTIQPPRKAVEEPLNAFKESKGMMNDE
Sequence of Atrial natriuretic peptide receptor 1 (Homo sapiens) (P16066 whole entry, looked up): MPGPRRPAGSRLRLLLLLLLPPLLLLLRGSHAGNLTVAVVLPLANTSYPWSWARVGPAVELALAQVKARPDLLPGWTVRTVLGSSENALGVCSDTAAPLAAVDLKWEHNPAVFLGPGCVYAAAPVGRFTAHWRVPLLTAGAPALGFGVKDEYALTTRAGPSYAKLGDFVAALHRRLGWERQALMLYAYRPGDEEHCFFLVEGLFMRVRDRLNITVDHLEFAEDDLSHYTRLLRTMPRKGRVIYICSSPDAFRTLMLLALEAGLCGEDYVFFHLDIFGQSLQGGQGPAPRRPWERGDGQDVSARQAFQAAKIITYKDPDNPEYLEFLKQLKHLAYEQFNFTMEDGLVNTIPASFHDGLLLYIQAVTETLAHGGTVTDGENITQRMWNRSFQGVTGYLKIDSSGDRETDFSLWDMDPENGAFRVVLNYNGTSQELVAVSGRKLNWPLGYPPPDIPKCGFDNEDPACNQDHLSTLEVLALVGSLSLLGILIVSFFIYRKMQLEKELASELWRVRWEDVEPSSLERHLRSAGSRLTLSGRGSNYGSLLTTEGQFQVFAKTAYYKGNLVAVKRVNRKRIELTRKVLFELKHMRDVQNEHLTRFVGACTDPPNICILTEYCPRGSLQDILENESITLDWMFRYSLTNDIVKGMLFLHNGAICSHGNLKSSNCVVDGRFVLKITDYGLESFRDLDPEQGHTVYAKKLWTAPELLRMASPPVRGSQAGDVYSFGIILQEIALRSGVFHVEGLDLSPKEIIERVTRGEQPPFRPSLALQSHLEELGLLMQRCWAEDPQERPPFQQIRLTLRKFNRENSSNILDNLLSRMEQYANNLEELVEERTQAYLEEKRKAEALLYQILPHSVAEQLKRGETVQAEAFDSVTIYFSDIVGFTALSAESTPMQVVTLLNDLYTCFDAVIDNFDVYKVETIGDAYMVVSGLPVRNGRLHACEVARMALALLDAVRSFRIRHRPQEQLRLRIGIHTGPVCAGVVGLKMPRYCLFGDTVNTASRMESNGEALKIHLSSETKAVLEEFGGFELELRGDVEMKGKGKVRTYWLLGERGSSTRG
Sequence of Parathyroid hormone/parathyroid hormone-related peptide receptor (Homo sapiens) (Q03431 whole entry, looked up): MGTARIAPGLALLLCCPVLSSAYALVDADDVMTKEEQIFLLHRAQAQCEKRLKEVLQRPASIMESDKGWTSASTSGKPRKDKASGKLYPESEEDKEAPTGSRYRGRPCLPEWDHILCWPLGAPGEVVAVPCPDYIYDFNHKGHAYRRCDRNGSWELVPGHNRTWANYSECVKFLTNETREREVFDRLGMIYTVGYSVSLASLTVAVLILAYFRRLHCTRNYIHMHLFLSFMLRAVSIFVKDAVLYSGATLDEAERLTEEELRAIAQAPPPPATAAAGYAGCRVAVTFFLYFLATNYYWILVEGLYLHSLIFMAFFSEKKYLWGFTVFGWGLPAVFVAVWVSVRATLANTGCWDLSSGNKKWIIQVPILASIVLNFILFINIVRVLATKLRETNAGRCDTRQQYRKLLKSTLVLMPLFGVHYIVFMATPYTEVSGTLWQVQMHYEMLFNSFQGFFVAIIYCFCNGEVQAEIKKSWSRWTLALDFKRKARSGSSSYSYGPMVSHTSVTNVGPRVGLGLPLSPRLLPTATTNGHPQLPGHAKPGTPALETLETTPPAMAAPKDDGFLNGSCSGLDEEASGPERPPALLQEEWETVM
Sequence of Atrial natriuretic peptide receptor 2 (Homo sapiens) (P20594 whole entry, looked up): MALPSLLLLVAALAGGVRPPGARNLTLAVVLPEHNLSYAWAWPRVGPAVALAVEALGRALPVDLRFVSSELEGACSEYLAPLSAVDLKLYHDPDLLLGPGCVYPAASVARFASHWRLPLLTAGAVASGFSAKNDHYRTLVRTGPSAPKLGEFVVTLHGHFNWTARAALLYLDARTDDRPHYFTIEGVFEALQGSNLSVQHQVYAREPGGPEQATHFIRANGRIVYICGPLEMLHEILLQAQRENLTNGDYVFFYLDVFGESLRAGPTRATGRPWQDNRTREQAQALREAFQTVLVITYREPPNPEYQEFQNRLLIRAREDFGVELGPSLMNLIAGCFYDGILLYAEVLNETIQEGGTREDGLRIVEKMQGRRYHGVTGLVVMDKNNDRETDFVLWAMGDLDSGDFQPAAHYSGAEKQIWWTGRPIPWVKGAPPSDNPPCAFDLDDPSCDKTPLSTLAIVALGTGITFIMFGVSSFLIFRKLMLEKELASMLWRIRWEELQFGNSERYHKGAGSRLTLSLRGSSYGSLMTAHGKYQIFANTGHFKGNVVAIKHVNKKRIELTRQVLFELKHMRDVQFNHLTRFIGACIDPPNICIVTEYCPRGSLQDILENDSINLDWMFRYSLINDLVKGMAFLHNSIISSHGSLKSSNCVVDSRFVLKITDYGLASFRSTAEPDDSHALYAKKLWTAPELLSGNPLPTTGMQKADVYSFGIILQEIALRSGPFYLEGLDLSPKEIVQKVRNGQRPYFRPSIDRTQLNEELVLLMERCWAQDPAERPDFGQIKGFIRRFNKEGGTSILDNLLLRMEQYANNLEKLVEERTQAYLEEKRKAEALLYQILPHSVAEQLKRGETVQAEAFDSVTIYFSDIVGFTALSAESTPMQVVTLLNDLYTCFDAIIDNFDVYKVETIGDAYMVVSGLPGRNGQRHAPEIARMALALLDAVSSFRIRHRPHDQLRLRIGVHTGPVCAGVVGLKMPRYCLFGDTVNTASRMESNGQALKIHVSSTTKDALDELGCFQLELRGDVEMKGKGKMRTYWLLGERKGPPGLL

Turning to `OCCN1CCN(CCCN2c3ccccc3Sc3ccc(Cl)cc32)CC1`, the result in experiment [1] was inactive. In addition, the Potency was 16.5 µM (active) in [2]; 21.1 µM (active) in [4]; 11.9 µM (active) in [6]; 8.64 µM (active) in [7]; 23.7 µM (active) in experiment [8]. In addition, the Potency result in [3] and in experiment [5] was “inactive” throughout.
Turning to `CN1CCC[C@@H]1Cc1c[nH]c2ccc(CCS(=O)(=O)c3ccccc3)cc12`, the Potency entry in experiment [9], in [13], in [14], in experiment [4], in experiment [15] and in experiment [16] was “inactive” throughout. For the same compound, the Potency entry in [17], in experiment [18], in experiment [5], in experiment [6], in experiment [7] and in [19] was “inactive” throughout. Moreover, the Potency entry in experiment [8] and in experiment [20] was “inactive” each time. Besides, the outcome in [10], in experiment [11] and in experiment [12] was inactive.
For `CSc1ccc2c(c1)N(CCC1CCCCN1C)c1ccccc1S2` (stereo not drawn), the Potency result in [9], in experiment [3] and in experiment [18] was “inactive” throughout. For the same compound, the result in [10] and in experiment [11] was inactive. Besides, the Potency in experiment [14] was 16.8 µM (active); in experiment [17], 24.6 µM (active); in [6] it was 23.7 µM (active); in experiment [20] it was 24.6 µM (active).
With `O=C1NC(=O)[C@@]2(CCOc3ccc(F)cc32)N1`, the Potency entry in experiment [9], in experiment [4], in experiment [15], in experiment [16], in experiment [17] and in experiment [18] was “inactive” in each case. Also, the Potency result in experiment [5], in experiment [6], in [7], in experiment [19], in experiment [8] and in experiment [20] was “inactive” each time. In addition, the result in experiment [10], in experiment [11] and in [12] was inactive.
Take `COCCOC(=O)C1=C(C)NC(C)=C(C(=O)OC/C=C/c2ccccc2)C1c1cccc([N+](=O)[O-])c1` (stereo not drawn): the compound was called inactive in experiment [1] and in [10]. For the same compound, the Potency result in [2], in experiment [3], in [13], in experiment [14] and in experiment [19] was “inactive” each time.
For `CN(C)CCC=C1c2ccccc2CCc2ccccc21`, the compound was classed as inactive in experiment [1], in experiment [10], in experiment [11] and in [12]. Further, the Potency entry in [9], in experiment [3], in experiment [14], in experiment [5] and in experiment [19] was “inactive” each time.
As to `CCCCc1ncc(/C=C(\Cc2cccs2)C(=O)O)n1Cc1ccc(C(=O)O)cc1`, the Potency result in [9], in experiment [13], in [14], in experiment [4], in [15] and in experiment [16] was “inactive” throughout. For the same compound, the Potency result in experiment [17], in [18], in experiment [5], in experiment [6], in experiment [7] and in experiment [19] was “inactive” in each case. For the same compound, the Potency result in experiment [8] and in experiment [20] was “inactive” in each case. Besides, the outcome in experiment [10] and in [12] was inactive.
`CSc1ccc2c(c1)C(N1CCN(C)CC1)Cc1ccccc1S2` (stereo not drawn): the compound was called inactive in [1], in experiment [10] and in [11]. Also, the Potency result in experiment [3], in [14], in experiment [18], in [5] and in experiment [19] was “inactive” throughout. For the same compound, the Potency in [7] is 27.3 µM (active).
As for `C=Cc1c(C)c2cc3[nH]c(cc4nc(cc5nc(cc1[nH]2)C(C)=C5CCC(=O)O)C(CCC(=O)O)=C4C)c(C)c3C=C`, the compound was called inactive in experiment [1], in experiment [10] and in [12]. In addition, the Potency entry in experiment [9], in [3], in [13], in [14], in [4] and in experiment [15] was “inactive” each time. Besides, the Potency result in experiment [16], in experiment [17], in experiment [18], in [5], in experiment [6] and in experiment [7] was “inactive” in each case. Moreover, the Potency entry in experiment [19], in experiment [8] and in [20] was “inactive” each time.
